Bioassay records: PubChem BioAssay, The Scripps Research Institute Molecular Screening Center
PRMT1 inh = PRMT1 (human) inhibition, primary screen | inhibition, % at 2.79 µM | hit rate 1.3% among 370,000 | recombinant PRMT1, activity-based probe fluorescence polarization;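 active = inhibition above about 21% made by adding two undisclosed values, limit read from the data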
SIAE inh = inhibitors of human sialic acid acetylesterase SIAE; SIAE FP-Rh probe binding, fluorescence polarization; hit rate 0.69% among 370,000; AID 1053197; Q9HAT2; inhibition, % at 9.66 µM;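 active = inhibition above a cutoff: mean of compounds within the control limits plus 3 SD of those, cut at about 17% in these data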;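 note: 0% = plate median of compound wells and 100% = probe without SIAE protein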
PAD4 FP inh = PAD4 (human) enzyme inhibition | recombinant PAD4, RCA probe fluorescence polarization | hit rate 0.41% among 330,000 | inhibition, % at 6.36 µM | AID 485272 | Q9UM07;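 active = percent inhibition above a cutoff equal to the mean of all tested compounds plus 3 SD, cut at about 15% in these data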;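 note: 0% = PAD4 with RCA probe and DMSO and 100% = probe without PAD4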
PME-1 inh = blocks human protein phosphatase methylesterase 1. inhibition, % at 5.9 µM. hit rate 0.53% among 320,000. recombinant PME-1, FP-Rh probe fluorescence polarization. AID 2130. Q9Y570;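 active = inhibition above the campaign mean of all compounds plus 3 SD, cut at about 26% in these data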;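 note: competitive labeling of PME-1 active site by serine hydrolase directed probe; 0% = PME-1 with DMSO and 100% = wells lacking PME-1 enzyme; inhibitors block probe labeling so polarization falls and inhibition rises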
Target sequence (Q9Y570 whole entry, looked up): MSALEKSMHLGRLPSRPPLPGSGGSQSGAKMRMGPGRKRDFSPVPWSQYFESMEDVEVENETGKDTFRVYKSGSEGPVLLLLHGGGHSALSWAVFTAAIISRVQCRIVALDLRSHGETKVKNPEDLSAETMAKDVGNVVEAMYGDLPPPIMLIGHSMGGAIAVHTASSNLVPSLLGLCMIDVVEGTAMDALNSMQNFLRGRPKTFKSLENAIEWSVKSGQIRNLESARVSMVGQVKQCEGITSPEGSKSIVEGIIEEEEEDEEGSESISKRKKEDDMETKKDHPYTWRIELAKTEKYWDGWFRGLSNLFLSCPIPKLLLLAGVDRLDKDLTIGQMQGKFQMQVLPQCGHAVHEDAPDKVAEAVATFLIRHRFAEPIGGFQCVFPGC
TCR-CD3 inh = blocks the human TCR-CD3 interaction; TAMRA-labeled TCR probe fluorescence, biochemical; inhibition, % at 9.4 µM; hit rate 0.37% among 360,000; AID 651800;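 note: recombinant mutant TCR 2C K166C tagged with TAMRA read by polarization; 0% = receptor in buffer alone and 100% = receptor with positive control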
Fam108B counter = Fam108B inhibition, counter-screen for RBBP9 inhibitors | recombinant Fam108B, FP-Rh probe fluorescence polarization | hit rate 0.33% among 300,000 | inhibition, % at 9.51 µM | AID 1947;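 active = inhibition above the screen mean inhibition plus 3 SD, computed separately per campaign, cut at about 18% in these data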;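 note: inhibitors lower polarization as less probe binds the enzyme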
BSA TAMRA ctr = counter-screen for TCR-CD3 interaction inhibitors: BSA probe. hit rate 10% among 1,200. shares compounds with TCR-CD3 inh. TAMRA-labeled BSA probe fluorescence counterscreen. inhibition, % at 9.4 µM. AID 652035; in the data active = inhibition above about 23%;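 note: 0% = buffer low control and 100% = reference high control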
TCR-CD3 inh conf = TCR-CD3 interaction inhibition, confirmation; hit rate 48% among 1,200; shares compounds with TCR-CD3 inh; AID 652036; inhibition, % at 9.4 µM; TAMRA-labeled TCR probe fluorescence binding assay
Starred values were filed as active, the others as inactive; · = no result shown. Most compounds without a hit are left out; they make up all but 2.6% or so of the library. Cut-off read from the data, not from the text of the source, unless noted: active = inhibition above about 19%; inactive = the rest.

SMILES	PRMT1 inh	SIAE inh	PAD4 FP inh	PME-1 inh	TCR-CD3 inh	Fam108B counter	BSA TAMRA ctr	TCR-CD3 inh conf
CC(=O)Nc1ccc2c(c1)CCc1ccccc1-2	2.9	3.8	-2.2	-1.1	2.1	-0.9	·	·
COCC(=O)N(Cc1cc2ccc(C)cc2[nH]c1=O)c1ccc(OC)cc1	0.6	-4.7	0.2	-1.0	0.8	0.8	·	·
CC(OC(=O)c1ccc(NC(=O)CC#N)cc1)C(=O)NC(=O)NC1CCCCC1 (stereo not given)	-3.4	-35.2	-9.0	-37.2	19.7*	-21.8	-1.1	1.2
COC(=O)C[C@H]1CC[C@H]2[C@H](COc3ccc(NC(=O)Cc4cccs4)cc3C(=O)N2C)O1	-1.9	1.7	·	·	·	·	·	·
C/C(=N\NC(=O)c1ccccc1O)C1CC1	2.6	0.4	4.1	-4.3	25.4*	3.1	40.9*	23.1*
COC(=O)c1ccc2nc(-c3ccc(F)cc3)c(Cc3cccc(F)c3)n2c1	1.4	-2.3	·	·	3.3	·	·	·
Cc1ccc(CNC(=O)C2CCCN(C(=O)Nc3ccc(F)cc3)C2)cc1 (stereo not given)	1.1	0.8	3.2	-1.2	-3.1	-2.6	·	·
Cc1ccc(NC(=O)/C(=C\c2ccc([N+](=O)[O-])cc2)NC(=O)c2ccccc2)cc1	3.1	-15.8	-3.6	-15.3	-2.0	-6.7	·	·
O=C1NC[C@H](Cc2ccc(O)cc2)N(CCc2cccc(F)c2)C1=O	17.1	1.2	·	·	64.0*	·	4.5	2.9
COc1ccccc1C(=O)Nc1ccc(S(=O)(=O)Nc2cc(C)nc(C)n2)cc1	-2.4	-11.6	2.5	-2.5	5.9	0.1	·	·
Cc1sc2nc(CSCC(=O)Nc3ccc(C(F)(F)F)cc3)[nH]c(=O)c2c1C	3.8	14.9	-1.5	12.3	-1.8	·	·	·
Cc1cnc(C=NNC(N)=S)c2cccc(N)c12	9.4	9.6	·	·	28.9*	·	-4.3	15.5
O=C(CCn1nnc2ccccc21)N1CCN(c2ccc(F)cc2)CC1	-2.6	3.3	·	·	·	·	·	·
CCCCN(C)C(=O)CNc1nnnn1-c1ccccc1	-3.5	0.0	·	·	·	·	·	·
Cc1cc(S(=O)(=O)Nc2c(NC3CCCCC3)c3ccccc3oc2=O)ccc1F	-0.5	10.3	3.4	1.9	19.1*	0.6	4.2	3.4
COc1cc(OC)c2c(c1O)OC(c1ccccc1)CC2=O (stereo not given)	-6.3	3.5	3.6	4.5	38.7*	2.4	-6.2	18.9*
C=CCNC(=S)NNC(=O)c1cccn(Cc2cccc(Cl)c2)c1=O	-4.5	-4.3	-2.4	-6.6	26.7*	0.3	-3.9	24.9*
Cc1ccccc1NC(=O)OCCN1CCCC12CCC(c1ccccc1)CC2 (stereo not given)	-4.8	0.8	·	·	·	·	·	·
CSCCC(c1nc2ccccc2[nH]1)n1c(=O)c(-c2cccnc2)nc2ccccc21 (stereo not given)	9.1	1.0	·	·	-5.7	·	·	·
C=CCNC(=S)NNC(=O)c1cc(O)ccc1O	3.4	0.5	-2.5	3.3	38.2*	1.1	-9.6	22.5*
O=C(COC(=O)CCCCCN=C1NS(=O)(=O)c2ccccc21)Nc1ccc(Cl)c(Cl)c1	-2.4	-119.0	-5.3	-81.2	19.0*	-30.0	6.7	9.9
O=C(Nc1ccc(N2CCOCC2)cc1)c1cc(-c2ccncc2)nc2ccccc12	1.1	-0.5	-4.9	-5.9	2.3	4.0	·	·
C=CCNC(=S)NNC(=O)c1cccn(Cc2ccc(Cl)cc2)c1=O	1.8	4.8	1.8	2.8	35.5*	-0.5	-6.9	18.0
O=C(OCC(=O)N1CCOCC1)c1cccc(S(=O)(=O)Nc2ccc(F)cc2)c1	-0.2	1.9	-4.5	1.4	39.1*	·	-0.2	-3.7
C#CCn1c(=NC(=O)c2ccc(S(=O)(=O)N3CCCc4ccccc43)cc2)sc2cc(S(N)(=O)=O)ccc21	1.0	-129.5	-7.1	-98.5	20.9*	-76.5	19.1	23.3*
Oc1ccc(C=NNC(=S)Nc2ccc(F)cc2)c(O)c1	-1.4	12.7	·	·	19.7*	·	-15.3	9.1
CC1(C)N=C(SCC(=O)Nc2ccc(Cl)cc2)C(c2ccccc2)=N1	7.5	-0.7	2.3	-5.0	0.3	-1.8	·	·
COc1ccc(/C=C2/SC(=S)N(CCCC(=O)Nc3cccc(O)c3)C2=O)cc1	3.6	-13.3	-0.3	-19.6	-3.8	-6.5	·	·
CCC(=O)NNC(=O)c1c(O)c2ccccc2[nH]c1=O	-2.2	-1.3	1.9	-1.0	32.8*	-2.8	-3.9	24.3*
COCC(=O)Nc1ccc(C)c(Cl)c1	-3.3	11.4	1.7	10.4	6.5	7.6	·	·
